Data: the supplement of paper PMC6555819

What was measured:
Test in all cases: PBM binding z-score (relative to random genomic background probes); higher = stronger binding; sequences stand for … in GC…GCGATTGACAGCGTAGAATGAAGG
[1] = tested on: FXR:RXRa (NR concentration 270 nM, RXRa partner concentration 90 nM)
How it was run: (§1)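 Regression normalization was applied to scanned fluorescence from custom Agilent 4×180K protein-binding microarrays. Before scanning, arrays were incubated 1 h with ligand-free nuclear receptor dimers, and binding was detected with antibodies against each partner (one per run). Binding z-scores use the random background probes as reference.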

[2] = tested on: LXRa:RXRa (NR concentration 270 nM, RXRa partner concentration 90 nM)
How it was run: as §1

[3] = tested on: LXRa homodimer (NR concentration 270 nM)
How it was run: as §1

[4] = tested on: LXRb homodimer (NR concentration 270 nM)
How it was run: as §1

[5] = tested on: PPARg:RXRa 270nM:90nM, anti-RXR (NR concentration 270 nM, RXRa partner concentration 90 nM)
How it was run: as §1

[6] = tested on: PPARg:RXRa 30nM:10nM, anti-RXR (NR concentration 30 nM, RXRa partner concentration 10 nM)
How it was run: as §1

[7] = tested on: PPARg:RXRa 90nM:30nM, anti-RXR (NR concentration 90 nM, RXRa partner concentration 30 nM)
How it was run: as §1

[8] = tested on: PPARg:RXRa DBDmut IVT, anti-RXR (DBD mutation: RXRa K156A/R161A, NR concentration 270 nM, RXRa partner concentration 90 nM)
How it was run: as §1

[9] = tested on: PPARa:RXRa (NR concentration 270 nM, RXRa partner concentration 90 nM)
How it was run: as §1

[10] = tested on: PPARg:RXRa (NR concentration 180 nM, RXRa partner concentration 90 nM)
How it was run: as §1

Sequence	PBM binding z-score [1]	PBM binding z-score [2]	PBM binding z-score [3]	PBM binding z-score [4]	PBM binding z-score [5]	PBM binding z-score [6]	PBM binding z-score [7]	PBM binding z-score [8]	PBM binding z-score [9]	PBM binding z-score [10]
ATATGTAGGTCAAGGGTCATTCAGGTTGGTTCGC	7.27	6.25	5.58	2.07	10.5	11.7	11.7	8.58	–	–
ATATGTAGGTTAGGGGTCATTCAGGTTGGTTCGC	6.13	5.98	4.58	3.55	9.8	10.2	11	7.09	6.51	11.4
TCGTGTAGGTTACGGGGGCATTCAGGGATGAAGA	3.84	3.76	1.21	–	6.17	4.82	5.8	5.22	–	6.02
GATATAGGGTCAGCTAGAGGCCAGAGTATGGAAA	5.03	–	0.0568	-0.307	3.86	1.25	2.44	2.49	4.76	4.09
AGAATGAGGTTACCAAAGTTCAGGGAAACGCTTG	3.73	–	7.31	-0.0133	4.08	1.65	3.24	3.96	4.6	3.65
TAGCCTAGGTCATTCAGGGGCCACTATAGAAAGC	4.76	–	1.27	1.1	2.83	0.439	2.09	2.08	3.95	2.63
ATATGTAGGTTAAAGGTCATTCAGGTTGGTTCGC	7.3	6.58	6.86	2.72	11	13.3	13.6	8.31	–	–
CCGACGGGGGCAAAGGTTACCATACTCAGTACGA	5.52	5.02	0.667	5.6	9.24	8.76	10.4	2.71	–	10
CTATGTAGGTTAGGGGGGTCATTCAGTTTGAAAG	5.78	5.66	3.89	–	7	5.35	7.07	6.54	5.95	9.03
CTATGTAGGTTACGGGGGTCATTCAGTTTGAAAG	5.4	5.54	2.93	–	7.81	5.47	7.92	7.41	–	9.31
ATATGTAGGTTATCTGGGGTCATTCAGACTAGGC	6.16	–	8.86	2.41	5.84	3.28	5.32	7.21	5.4	6.31
ATCTCTAGGTTAAGATAGTTCAGTGAATGCAAAT	0.821	–	2.52	0.754	1.66	0.609	1.15	3.33	1.77	1.39
TCGAGTAGGTCACGGGGGCATTCAGGGATGAAGA	6.7	5.3	1.07	–	7.99	5.9	7.7	6.73	6.09	9.41
CCTACTGGTCCAAGGTCATTGATCAGTCAAAGCA	3.53	–	2.3	0.894	3.04	0.847	2.12	0.394	–	1.77
CAAACTAGGTCAAAAGGTCAAAGTCCGCTTCCCG	7.44	–	6.17	2.63	8.73	7.62	9.1	8.5	–	10.2
ATCGAAAGGTCGAAGGTGAGCATACCCACCCGAA	4.19	–	0.288	0.758	5.08	2.36	4.36	0.147	–	5.08
CCTTACGGGTCACGTGGTTATAGCACGACGAGCG	6.41	–	-0.108	-0.474	5.77	2.2	4.59	3.06	–	6.07
CTCGAAAGGTCGTGCTCAGATGAGTATACCAAAC	5.4	–	0.0537	0.486	3.42	0.769	2.09	0.422	–	2.71
CCTACGGGGCCACGAAAGGTCATTGATTCAGTGA	4.71	–	4.26	0.262	3.88	1.18	2.46	1.57	–	2.82
TCTAGTTGGTCACGGAGGACACACACGACGGGTA	0.602	–	0.465	0.417	1.7	2.85	2.53	2.26	–	1.34
AATACAGGGTCATCGTAGGTCAGAGTACGCACAG	7.7	–	5.76	1.95	6.38	3.55	5.23	3.26	–	7.46
CCTACTGGGTCACGAAAGGTCATTGATTCAGTGA	6.45	–	6.45	0.81	7.71	5.23	6.95	7.12	–	9.12
AGAATGAGGTTACCAAAGGTCAGGGAAACGCTTG	6.02	–	8.17	0.893	5.63	3.27	4.99	4.16	–	5.51
TAGCCTAGGTCATGCGGGCCAATATAGTGTCGGC	4.22	–	0.473	-0.31	2.44	0.146	1.26	1.58	–	2.39
ATATGTAGGTTAGCTGGGGTCCTTCAGACTAGGC	0.425	–	-0.109	0.384	2.75	0.715	1.78	6.27	–	2.96
AGTCAAAGTTCAGGACGACGTAACGTAAAGCACG	3.58	–	0.954	-0.163	4.5	1.87	4	-0.52	–	4.42
TATTCAGGGTCAAAGGCCAGAGTACGAATGTCGA	7.57	–	5.36	5.04	7.7	6.15	7.42	2.47	–	8.53
